PubChem BioAssay
The source made the active and inactive calls.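 The calls were made as follows: active = inhibition above 20% together with a positive visual image hit; inconclusive = visual image hit but inhibition not above 20%; inactive = no visual image hit.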

Experiment: inhibitors of TNFa-induced NFkB p65 translocation, primary screen, imaging, HUVEC, MLSMR starter and 10KST1 sets (AID 438);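 also: compound added about 3h40 before a 20 min TNFalpha stimulation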;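 as to inhibition: signal is the nuclear over cytoplasmic p65 intensity ratio per well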
Details: HUVEC TNFa-induced p65 nuclear translocation; cell count: measured here: nuclei count (cytotoxicity indicator), at 2.08 µM; inhibition: at 2 µM, stronger effect = higher value, 0% TNFa-plus-vehicle, 100% no-TNFa wells

Compound	cell count	inhibition
C/C(Nc1cccc(F)c1)=C(/C#N)C(N)=O	640	3.4% (inactive)
Cc1cc(C(F)(F)F)nc(SCC(=O)NC2=NC(=O)C(C)S2)n1 (stereo not given)	370	6.1% (inactive)
Cn1c(CCNC(=O)c2ccco2)nc2cc(NC(=O)C3CCCCC3)ccc21	359	0.5% (inactive)
Cc1nn(C(=O)c2ccc3c(c2)OCO3)c(N)c1-c1ccccc1	581	5.1% (inactive)
Cc1c(C)[n+](=O)c2c(n1[O-])CCCCC2	545	-27.9% (inactive)
Cc1cc(C(=O)CSc2nc3ccccc3[nH]2)c(C)n1C	659	5.3% (inactive)
COc1ccc(C(=O)NCCn2ccc3ccccc32)c(OC)c1	280	-2.5% (inactive)
O=C(CCSc1nccn1Cc1ccccc1)N1CCOCC1	447	-6.8% (inactive)
c1ccc(Cn2nnc3c(N4CCCCCC4)ncnc32)cc1	525	-4.2% (inactive)
O=C(Nc1ccc(NC(=O)c2ccco2)nc1)c1cccnc1	505	19.2% (inactive)
COc1ccc(-c2noc(COc3ccc(C)c(C)c3)n2)cc1OC	334	2.7% (inactive)
Nc1ncnc(Nc2ccccc2C(F)(F)F)n1	382	-3.3% (inactive)
O=C(COc1ccccc1Cl)NCc1ccco1	310	-13% (inactive)
COC(=O)c1ccccc1NC1c2ccccc2C(=O)N1c1cccnc1 (stereo not given)	725	-6.7% (inactive)
Cc1ccc2cc(C#N)c(NCCCNC(=O)C3CCCO3)nc2c1 (stereo not given)	271	-2.8% (inactive)
